Assay outcomes as filed in PubChem.
Rv3671c inh: inhibits the M. tuberculosis serine protease Rv3671c; inhibition, % at 5.96 µM; P9WHR9; AID 2606; 320,000 tested, 0.048% active; in the data active means inhibition above about 38%;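 further: extracellular domain of Rv3671c used as enzyme; 0% = enzyme with DMSO and 100% = no enzyme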
Sa RN4220 lethal: kills Staphylococcus aureus RN4220. 330,000 tested, 0.33% active. inhibition, % (test concentration not listed). S. aureus RN4220 growth, OD600, 16 h; in the data active means inhibition above about 85%;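 further: plate controls were untreated cells for no effect and reference antibiotic for full effect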
Mtb hypoxia inh: Mtb hypoxia fluorescent reporter inhibition. M. tuberculosis hypoxia-regulated fluorescent reporter, fluorescence. fluorescence inhibition, % (test concentration not listed). 300,000 tested, 0.1% active. AID 1159583; in the data active means fluorescence inhibition mostly above about 23%, no sharp cut-off; inactive means mostly below about 17%
ugtP null kill: growth inhibition of S. aureus ugtP deletion strain | AID 1259309 | growth inhibition, % (concentration not given with the values) | S. aureus RN4220 ugtP deletion, OD600 growth, 16 h | 330,000 tested, 0.54% active; in the data active means growth inhibition above about 68%;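 further: plate controls were untreated wells for no effect and antibiotic for full effect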
Mtb UGM inh: blocks M. tuberculosis UGM enzyme | P9WIQ1 | purified UGM, fluorescence polarization probe displacement | inhibition, % at 10 µM | 320,000 tested, 0.06% active | AID 504406; in the data active means inhibition above about 10%, passing the limit was not always enough; inconclusive means no clear call, values can overlap the other calls
Target sequence (P9WIQ1 whole entry, looked up): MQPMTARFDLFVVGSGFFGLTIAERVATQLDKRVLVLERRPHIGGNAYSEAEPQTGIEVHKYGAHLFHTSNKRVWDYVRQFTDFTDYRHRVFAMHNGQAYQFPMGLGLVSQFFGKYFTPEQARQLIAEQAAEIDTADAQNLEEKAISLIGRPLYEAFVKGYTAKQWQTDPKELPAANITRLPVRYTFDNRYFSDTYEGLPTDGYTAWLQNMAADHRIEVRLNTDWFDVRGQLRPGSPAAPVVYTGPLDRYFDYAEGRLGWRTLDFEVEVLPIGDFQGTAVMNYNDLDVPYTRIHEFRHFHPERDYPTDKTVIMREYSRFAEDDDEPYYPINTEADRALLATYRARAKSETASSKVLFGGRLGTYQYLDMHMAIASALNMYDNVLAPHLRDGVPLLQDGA
Mtb betalactam: beta-lactam sensitization of Mtb H37Rv; M. tuberculosis H37Rv growth with meropenem, percent inhibition; inhibition, % at 25 µM; 330,000 tested, 0.27% active; AID 434955; call rule not given here;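 further: growth measured after seven days incubation then overnight dye step; 0% = bacteria only wells and 100% = bacteria with antibiotic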
* hit, by the source's call. Sampled rows, rich in hits. Any-hit rate of the full collection: about 0.68%.

Screening O=C(CN1c2ccccc2Sc2ccccc21)NNC(=O)Nc1ccc(Cl)c(Cl)c1 returned Rv3671c inh 3, Sa RN4220 lethal 100*, Mtb hypoxia inh 12, ugtP null kill 101*, Mtb UGM inh 0 and Mtb betalactam 1.
Screening CCOc1ccc(Cc2c(Cl)nc(SC)nc2N(C)C)cc1 returned Rv3671c inh -8, Sa RN4220 lethal -7, Mtb hypoxia inh -2, ugtP null kill 93*, Mtb UGM inh 1 and Mtb betalactam 19.
C(#Cc1ccccc1)C[N+]1(CC#Cc2cccc3ccccc23)CCCC1 was read as Rv3671c inh 6, Sa RN4220 lethal 88, Mtb hypoxia inh 19, ugtP null kill 98*, Mtb UGM inh 0 and Mtb betalactam 52.
C[C@H]1c2cccc(O)c2C(O)=C2C(=O)[C@]3(O)C(O)=C(C(N)=O)C(=O)[C@@H](N(C)C)C3[C@@H](O)C21 (stereo not given in full) was read as Rv3671c inh -34, Mtb UGM inh -1 and Mtb betalactam 99.
For CCOc1cc(/C=C2\SC(=S)N(NS(=O)(=O)c3ccc(C)cc3)C2=O)ccc1O the results were Rv3671c inh -50, Sa RN4220 lethal 85*, Mtb hypoxia inh 5, ugtP null kill 73, Mtb UGM inh -8 and Mtb betalactam -8.
Screening CC1CN(C(C)CO)C(=O)c2cccc(NS(=O)(=O)c3ccc(F)cc3)c2OC1CN(C)Cc1ccc(Cl)c(Cl)c1 (stereo not given) returned Sa RN4220 lethal -10, Mtb hypoxia inh -2 and ugtP null kill 3.
O=[N+]([O-])c1cc(CN2CCN(c3cccc(C(F)(F)F)c3)CC2)c2cccnc2c1O was read as Rv3671c inh 1, Sa RN4220 lethal 61, Mtb hypoxia inh 6, ugtP null kill 86*, Mtb UGM inh -3 and Mtb betalactam 87.
For COc1ccc(Oc2cn[nH]c2-c2ccc(O)cc2O)cc1 the results were Rv3671c inh 10, Sa RN4220 lethal -13, Mtb hypoxia inh 12, ugtP null kill 8, Mtb UGM inh 5 and Mtb betalactam 8.
For COc1ccc(-c2ccc(/C=C3/C(=N)N4C(C)=CSC4=NC3=O)o2)c([N+](=O)[O-])c1 the results were Rv3671c inh -15, Sa RN4220 lethal 6, Mtb hypoxia inh 4, ugtP null kill 98*, Mtb UGM inh 4 and Mtb betalactam inconclusive.
`CC(C)CN=c1cc(-c2ccccc2)oc2ccc(Cl)cc12` gave Rv3671c inh -11, Sa RN4220 lethal -5, Mtb hypoxia inh 42*, ugtP null kill -4, Mtb UGM inh 3 and Mtb betalactam 37.
For CN(C)S(=O)(=O)N1C(=O)c2ccccc2C1=O the results were Rv3671c inh 0, Sa RN4220 lethal 3, Mtb hypoxia inh 9, ugtP null kill 8, Mtb UGM inh 1 and Mtb betalactam -1.
COC(=O)C(NCc1cccc(CN(C(C(=O)OC)C(C)C)S(C)(=O)=O)c1)C(C)C (stereo not given) was read as Sa RN4220 lethal 8, Mtb hypoxia inh 6 and ugtP null kill 6.
`O=C(COC(=O)c1ccccc1Br)NCC1CCCCC1` gave Rv3671c inh -8, Sa RN4220 lethal 0, Mtb hypoxia inh -3, ugtP null kill -4, Mtb UGM inh -1 and Mtb betalactam 82.
CCN(N=C/C=C/c1ccccc1)c1cc(=O)n(C)c(=O)[nH]1 was read as Sa RN4220 lethal 1, Mtb hypoxia inh 0 and ugtP null kill -1.
COc1ccccc1C(CNC(=O)CN1C(=O)NC(C)(c2ccc3ccccc3c2)C1=O)N1CCCC1 (stereo not given) was read as Sa RN4220 lethal -3, Mtb hypoxia inh 30* and ugtP null kill 6.
Screening CCCCn1c(N)c(N(CCOC)C(=O)c2oc3ccc(Br)cc3c2C)c(=O)[nH]c1=O returned Sa RN4220 lethal 6, Mtb hypoxia inh 26* and ugtP null kill 11.
CC(C)(C)C1C=C(C(=O)N2CCOCC2)OC(OCc2ccc(CO)cc2)C1 (stereo not given) was read as Sa RN4220 lethal 3, Mtb hypoxia inh 2 and ugtP null kill 5.
For NC(=O)C1CCCNc2c(I)cc([N+](=O)[O-])cc2C(=O)NC(CO)C(=O)NCC(=O)N1 (stereo not given) the results were Sa RN4220 lethal 1, Mtb hypoxia inh 5 and ugtP null kill -3.
O=C(COC(=O)c1ccc([N+](=O)[O-])s1)NCc1ccccc1 was read as Rv3671c inh -87, Sa RN4220 lethal 10, Mtb hypoxia inh 5, ugtP null kill 7 and Mtb UGM inh 0.
COc1cccc(-c2coc3c(C)c4oc(=O)c(CCC(=O)O)c(C)c4cc23)c1 was read as Rv3671c inh -44, Sa RN4220 lethal 100*, Mtb hypoxia inh 6, ugtP null kill 100*, Mtb UGM inh 0 and Mtb betalactam -4.
For Cc1cc(C)cc(OC(=O)CCN2C(=O)c3ccccc3C2=O)c1 the results were Rv3671c inh -3, Sa RN4220 lethal 4, Mtb hypoxia inh 10, ugtP null kill 84*, Mtb UGM inh 1 and Mtb betalactam 2.
Screening Cc1ccc(OC/C(O)=C(\C#N)c2nc3ccccc3s2)cc1 returned Rv3671c inh -4, Sa RN4220 lethal 78, Mtb hypoxia inh 14, ugtP null kill 84*, Mtb UGM inh -1 and Mtb betalactam 88.
CCOc1ccc(/C(CCC(=O)O)=N/NC(=O)c2cccc(S(=O)(=O)Nc3ccccc3OC)c2)cc1 was read as Rv3671c inh -10, Mtb UGM inh 11* and Mtb betalactam -12.
`O=C(COc1ccccc1)Nc1nnc(-c2ccc(Cl)cc2)o1` gave Rv3671c inh 12, Sa RN4220 lethal 13, Mtb hypoxia inh 4, ugtP null kill -1, Mtb UGM inh 0 and Mtb betalactam -16.
`CC(C)(C)OC(=O)NCCCCC(NC(=O)c1[nH]cnc1C(=O)Nc1ccc(Cl)cc1)C(=O)OC(C)(C)C` (stereo not given) gave Sa RN4220 lethal -7, Mtb hypoxia inh -9 and ugtP null kill -7.
For O=C(Nc1ccncc1)Nc1cccc(C(F)(F)F)c1 the results were Rv3671c inh -24, Sa RN4220 lethal -16, Mtb hypoxia inh 0, ugtP null kill -27, Mtb UGM inh -3 and Mtb betalactam -4.
CC(=O)OCCn1c2nc(=O)[nH]c(=O)c-2nc2cc(C)c(C)cc21 was read as Sa RN4220 lethal 13, Mtb hypoxia inh -56, ugtP null kill 1, Mtb UGM inh 108* and Mtb betalactam 8.
Cc1ccc(C(=O)N2CCN(Cc3ccccc3)CC2)o1 was read as Rv3671c inh 2, Sa RN4220 lethal 3, ugtP null kill 1, Mtb UGM inh -1 and Mtb betalactam 0.
For Cc1cc(C=c2sc3nc4ccccc4n3c2=O)c(C)n1-c1ccc(C(=O)O)cc1 the results were Sa RN4220 lethal 88, Mtb hypoxia inh 18 and ugtP null kill 100*.
Screening NC1=NCC(Cc2ccccc2)N1CCc1cc(C(F)(F)F)cc(C(F)(F)F)c1 (stereo not given) returned Sa RN4220 lethal -16, Mtb hypoxia inh 19 and ugtP null kill -1.
Screening COc1ccc(C(=O)CC(=O)C(=O)Nc2cc(C)ccc2C)cc1 returned Rv3671c inh -9, Sa RN4220 lethal 0, Mtb hypoxia inh 8, ugtP null kill -5, Mtb UGM inh 1 and Mtb betalactam 5.
